# A selection: hits, their analogues and other compounds. The true share with any hit is near 2.2%.
# Ba/F3 V617F tox: reduced viability of JAK2V617F-dependent Ba/F3 cells, primary screen, JAK2V617F inhibitor project, cell-based, Ba/F3 EpoR-JAK2V617F, luminescence; ATP luminescence; inhibition, % at 5.6 µM; 220,000 tested, 1.1% active;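 active = inhibition above the campaign mean plus 3 SD over all tested compounds, cut at about 24% in these data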;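 note: cytokine-independent growth of Ba/F3 cells driven by EpoR plus mutant JAK2; 0% = DMSO-treated cells and 100% = JAK inhibitor I control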
# BaF3 tox: parental Ba/F3 cell viability inhibition, counter-screen for JAK2V617F inhibitor project, murine pro-B, CellTiter-Glo luminescence | inhibition, % at 5.6 µM | CellTiter-Glo ATP luminescence | 220,000 tested, 1.1% active;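 active = inhibition above a per-campaign cutoff, the mean inhibition of all tested compounds plus 3 SD, cut at about 27% in these data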;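 note: 0% = DMSO wells and 100% = JAK Inhibitor I control wells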
# aSyn 5UTR inh: MLPCN primary screen, SNCA 5' untranslated region. alpha-synuclein 5'UTR reporter, inhibitor activity. inhibition, % (tested at 7.5 µM). 300,000 tested, 0.82% active; in the data active = inhibition above about 60%; inconclusive = no clear call, values can overlap the other calls;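 note: H4 neuroglioblastoma cells stably carrying SNCA 5'UTR luciferase fusion; 0% = DMSO wells and 100% = positive control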
# KLF5 inhibitor: KLF5 expression inhibitors, primary screen, DLD-1 cells, luminescence; DLD-1 KLF5 promoter-luciferase reporter; inhibition, % at 5 µM; 290,000 tested, 0.23% active; AID 1700, 2009;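 active = inhibition above a per-plate limit of that plate's mean compound inhibition plus 3 SD, cut at about 60% in these data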;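 note: 0% = DMSO wells and 100% = LY294002 at 200 µM; higher means less KLF5 promoter-driven luciferase light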
# APP 5UTR inh: inhibitors of APP translation via 5'UTR reporter, primary screen, APP 5'UTR luciferase, SH-SY5Y cells. 190,000 tested, 0.82% active. inhibition, % at 2 µM. AID 1285, 2008. SH-SY5Y APP 5'UTR-luciferase reporter, luminescence;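 active = inhibition above a set limit, derived from the sample mean plus 3 SD, cut at about 45% in these data; inconclusive = one replicate passes the limit while the other fails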
# IEC-6 tox: cytotoxicity in IEC-6 intestinal epithelial cells, primary screen, cytotoxicity control for KLF5 inhibitor project, cell-based, luminescence; IEC-6 cytotoxicity, luminescence viability; inhibition, % at 5 µM; 290,000 tested, 0.78% active;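 note: 0% = plate median of test compound wells and 100% = cytotoxic reference compound wells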
# IEC-6 cytotox cf: cytotoxic compounds in IEC-6 epithelial cells, confirmation, cytotoxicity control, cell-based, luminescence | 1,900 tested, 63% active | inhibition, % at 5 µM | IEC-6 rat intestinal epithelial viability | shares compounds with IEC-6 tox;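 note: 0% = vehicle and 100% = reference cytotoxic drug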
# Numbers without * were called inactive; ? = inconclusive; nt = no result given. Cut-off read from the data, not from the text of the source, unless noted: active = inhibition above about 22%; inactive = the rest.
SMILES,Ba/F3 V617F tox,BaF3 tox,aSyn 5UTR inh,KLF5 inhibitor,APP 5UTR inh,IEC-6 tox,IEC-6 cytotox cf
CCOC(=O)c1ccc(N2CCOCC2)c(NC(=O)c2c(-c3ccccc3)noc2C)c1,75*,54*,46,50,nt,61*,50*
O=C(O)CSc1nnc(-c2ccc3c(c2)OCO3)o1,-1,7,10,-5,-17,-2,nt
O=C1C=C(Nc2ccc(Cl)cc2Cl)CC(c2ccco2)C1 (stereo unspecified),21,47*,17,30,13,54*,48*
CCN(CC(=O)NCc1ccc(Cl)cc1)C(=O)c1cc2ccccc2o1,nt,nt,5,0,nt,2,nt
O=C(NCc1ccccc1OC(F)(F)F)C1CCC(=O)N(C2CC2)C1 (stereo unspecified),nt,nt,-1,-29,nt,-1,nt
O=C(Nc1ccc(OC(F)F)cc1)c1ncc(Cl)c(Cl)c1Cl,-2,0,-54,23,2,10,nt
Cc1cccc(OCC(=O)Nc2ccc3c(c2)nc2n3CCOC2)c1,nt,nt,-69,-22,nt,8,nt
CCOc1ccc(N(CC(=O)Nc2ccccc2OC)S(=O)(=O)c2ccccc2)cc1,nt,nt,123*,59,nt,78*,53*
Cc1cccc(NC(=O)CSc2nc3ccccc3nc2N2CCCCC2)c1,nt,nt,53,36,nt,43*,29*
CCOC(=O)N1CCN(C(=O)C(=O)Nc2sc3c(c2C(N)=O)CC(C)(C)OC3)CC1,nt,nt,-13,-10,nt,-2,nt
Cc1ccc(N2C(=O)c3ccccc3C2Nc2ccccc2F)nc1 (stereo unspecified),-3,5,-27,-55,10,-9,nt
CCOc1ccc(S(=O)(=O)N(C)c2ccc(OCC(=O)NCc3ccc(C(=O)OC)cc3)cc2)cc1,-2,-1,8,-12,4,-1,nt
O=C(c1ccccc1)c1c2c(cc3sc4ccccc4[n+]13)-c1cccc3cccc-2c13,86*,68*,nt,-9,-36,39*,18
Nc1nc(CCl)nc(Nc2cccc3ccccc23)n1,100*,28*,-18,-5,nt,91*,8
Cc1cccc2cc3c(nc12)SC(=NCC1CCCO1)N(Cc1ccco1)C3 (stereo unspecified),9,9,19,9,2,88*,4
Cc1nc2ncccn2c1-c1csc(Nc2ccc(O)cc2)n1,82*,77*,-67,-80,13,25*,7
COc1cc(OC)nc(Oc2cccc(Cl)c2C)n1,nt,nt,23,nt,nt,nt,nt
O=S(=O)(Nc1ccccc1)c1ccc(-c2cnc(C3CC3)o2)cc1,nt,nt,0,39,nt,42*,33*
CCc1ccc(C2=Nn3c(nnc3-c3cccs3)SC2)cc1,-2,4,12,9,-1,52*,35*
Cn1cnc([N+](=O)[O-])c1Sc1ncnc2nc[nH]c12,56*,29*,46,-5,nt,35*,47*
Cc1ccc(C)c(NC(=S)N/N=C/C(C)c2ccccc2)c1 (stereo unspecified),-1,7,-34,-13,0,0,nt
CCOC(=O)Cn1ccc(NC(=O)COc2ccc(F)cc2F)n1,nt,nt,9,-85,nt,-4,nt
COc1ccc2oc(-c3ccccc3[N+](=O)[O-])cc(=O)c2c1,65*,53*,7,-28,2,44*,48*
CC1=C(C(=O)Nc2ccc(CC(=O)NCc3ccc(OC(C)C)cc3)cc2)SCCO1,nt,nt,56,47,nt,82*,60*
Cc1onc(-c2ccccc2)c1C(=O)NCC(O)c1ccccc1 (stereo unspecified),-2,-1,-2,-5,nt,-6,nt
SMILES,Ba/F3 V617F tox,BaF3 tox,aSyn 5UTR inh,KLF5 inhibitor,APP 5UTR inh,IEC-6 tox,IEC-6 cytotox cf
Cc1ccn2cc(-c3ccc(O)c(O)c3)nc2c1,nt,nt,41,-58,nt,23*,13
CCOc1ccc(S(=O)(=O)n2cc(F)c(=O)[nH]c2=O)cc1[N+](=O)[O-],nt,nt,3,-2,nt,55*,12
O=C(N/N=C/c1cccs1)c1cccnc1,-6,-3,7,-33,nt,4,nt
COCc1ccc(CN2CCCC(CO)(Cc3ccccc3)C2)o1 (stereo unspecified),1,8,-13,-35,20,3,nt
Cc1ccc([N+](=O)[O-])cc1S(=O)(=O)n1ccnc1C,-3,2,-29,-26,14,-2,nt
CC1CCN(Cc2ccc(-c3nnn(CC(=O)Nc4ccccc4Cl)n3)cc2)CC1,-2,3,-3,5,3,34*,26*
C/C(=N\NC(=O)CN1CCCCC1)c1ccccc1O,nt,nt,46,-10,nt,42*,19
COCCOC(=O)c1c(C)oc2ccc(OS(C)(=O)=O)cc12,-2,5,-4,2,7,2,nt
O=C(Nc1ccc(N2CCCC2)cc1)c1ccc(Cl)cc1Cl,nt,nt,-88,-60,nt,0,nt
COc1ccc(OC)c(C2(O)CSC(=Nc3cccnc3)N2Cc2ccco2)c1 (stereo unspecified),6,11,-10,-6,6,6,nt
COc1ccccc1Nc1c2ccccc2nc2ccccc12,nt,nt,-45,-1,nt,28*,13
CC(=O)c1cccc(NC(=O)C(C)OC(=O)Cc2c[nH]c3ccccc23)c1 (stereo unspecified),nt,nt,8,nt,nt,nt,nt
COc1cccc(CN2C(=O)C3(C(C#N)=C(N)OC4=C3C(=O)CCC4)c3ccccc32)c1 (stereo unspecified),72*,89*,63*,-9,-9,59*,54*
O=C(COc1ccc(Cl)cc1)Nc1ccc(N2CCN(C(=O)c3ccco3)CC2)cc1,0,6,-4,2,9,-2,nt
CCn1c(=O)c2c(nc3n2CCCN3c2cccc(C)c2)n(C)c1=O,-1,2,12,-30,nt,1,nt
CN1CC(=O)N2C(c3cccc([N+](=O)[O-])c3)c3[nH]c4ccccc4c3C[C@H]2C1=O (stereo partly specified),nt,nt,17,32,nt,34*,14
CC(C)CC1Nc2ncnc(N3CCN(c4ccccc4)CC3)c2N(Cc2ccc(Cl)cc2)C1=O (stereo unspecified),nt,nt,32,nt,nt,nt,nt
Cc1cccc(C)c1NC(=O)CNC(=O)c1cn(-c2ccccc2)nc1-c1ccccc1,nt,nt,17,-33,nt,4,nt
Cc1ccc(C2=NS(=O)(=O)N(C)C(C(=O)NCc3ccccc3)=C2)cc1,nt,nt,-10,2,nt,18,nt
CC(CNc1nc2ccccc2n2cnnc12)c1ccccc1 (stereo unspecified),nt,nt,4,0,nt,-3,nt
CN(C(=O)CS(=O)(=O)c1cccc(Cl)c1)c1ccccc1,1,4,4,-15,-19,2,nt
c1ccc(CNc2c3ccccc3nc3ccccc23)cc1,nt,nt,-332,-4,nt,26*,16
CC(=O)c1ccc(OCC(C)C)c(CC(C(N)=O)C(N)=O)c1,0,6,4,-9,-4,-6,nt
Cc1nc2c(-c3ccc(F)cc3)c(C)nn2c(C)c1CCC(=O)Nc1ccccc1,-2,1,24,-13,nt,2,nt
OCCC1CN(CCCc2ccccc2)CCN1Cc1ccccc1 (stereo unspecified),-4,1,1,-22,nt,23*,3

# Screening data from PubChem.
